# Measured values from PubChem BioAssay (Tox21).
# Where “and” joins values, the source holds several entries; their conditions need not be identical. Equal values may be shown once. Results filed as inconclusive are left out. Where a call stands in place of a potency, no number is given. A structure can be active in one record and inactive in another. Calls of active or inactive are those of the source. Unless noted, the call rests on the fitted dose curve; in most records, active means well fitted curve in the direction sought with a large enough effect in the repeat runs; inconclusive means weak or mixed curves; inactive means no such curve, though single readings can be large; an effect the other way counts as inactive or inconclusive.
# Tests used:
# [1] = qHTS assay to identify small molecule antagonists of the thyroid receptor (TR) signaling pathway - cell viability counter screen (AID 743064); further: nearly all actives have a fitted effect of over 50% in size; further: potency means the concentration at half of the fitted maximal effect
# Method in brief: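 Fluorescence from CellTiter-Fluor, added after 23.5 h exposure at 37 °C, reported viability of GH3.TRE-Luc cells co-treated with compound and 1 nM T3. Measured in the same wells as the luciferase TR readout.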
# [2] = qHTS assay to identify small molecule antagonists of the thyroid receptor (TR) signaling pathway (AID 743065); further: nearly all actives have a fitted effect of over 55% in size; further: potency means the concentration at half of the fitted maximal effect
# Method in brief: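 GH3.TRE-Luc rat pituitary cells carrying two TR response elements driving luciferase were plated for 4 h, given compound plus 1 nM T3 (final), and incubated 23.5 h at 37 C. ONE-Glo luminescence measured reporter inhibition; CellTiter-Fluor fluorescence tracked cytotoxicity.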
# [3] = system: thyroid hormone receptor (rat, GH3 cells); assay: qHTS assay to identify small molecule agonists of the thyroid receptor (TR) signaling pathway (AID 743066; calls by dose curve; further: potency means the concentration at half of the fitted maximal effect)
# [4] = qHTS assay to identify small molecule antagonists of the estrogen receptor alpha (ER-alpha) signaling pathway - cell viability counter screen (AID 743074; calls by dose curve;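 further: HEK293 cells carrying ER-alpha-UAS-bla reporter stimulated with 17beta-estradiol; nearly all actives have a fitted effect of over 45% in size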)
# [5] = qHTS assay to identify small molecule antagonists of the estrogen receptor alpha (ER-alpha) signaling pathway using the BG1 cell line - cell viability counter screen (AID 743081);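 further: compound given together with 17beta-estradiol as the ER stimulus; series mostly up to about 70 µM; nearly all actives have a fitted effect of over 45% in size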
# [6] = molecular target: Aromatase (Homo sapiens) (UniProt P11511); assay: qHTS assay to identify aromatase inhibitors (AID 743083); further: nearly all actives have a fitted effect of over 55% in size; further: potency means the concentration at half of the fitted maximal effect
# Sequence of Aromatase (Homo sapiens) (P11511 whole entry, looked up): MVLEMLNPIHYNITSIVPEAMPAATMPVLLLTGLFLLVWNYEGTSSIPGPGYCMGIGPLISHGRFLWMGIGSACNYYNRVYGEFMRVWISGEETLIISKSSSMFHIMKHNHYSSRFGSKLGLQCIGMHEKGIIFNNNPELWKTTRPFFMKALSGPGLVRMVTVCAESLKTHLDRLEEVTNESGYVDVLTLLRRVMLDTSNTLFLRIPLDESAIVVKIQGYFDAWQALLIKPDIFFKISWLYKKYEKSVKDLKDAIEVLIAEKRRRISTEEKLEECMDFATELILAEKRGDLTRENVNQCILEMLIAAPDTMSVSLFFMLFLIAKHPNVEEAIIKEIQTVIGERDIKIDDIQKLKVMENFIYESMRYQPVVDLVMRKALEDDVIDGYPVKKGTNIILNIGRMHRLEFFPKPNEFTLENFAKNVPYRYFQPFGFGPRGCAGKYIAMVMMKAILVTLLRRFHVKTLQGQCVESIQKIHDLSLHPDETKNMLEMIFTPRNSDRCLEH
# [7] = molecular target: Estrogen receptor (Homo sapiens) (UniProt P03372); assay: qHTS assay to identify small molecule antagonists of the estrogen receptor alpha (ER-alpha) signaling pathway (AID 743069; active means well fitted curve in the direction sought with a large enough effect in the signal ratio in the repeat runs, not every such curve was filed as active; the % refers to the signal ratio; further: potency means the concentration at half of the fitted maximal effect)
# Sequence of Estrogen receptor (Homo sapiens) (P03372 whole entry, looked up): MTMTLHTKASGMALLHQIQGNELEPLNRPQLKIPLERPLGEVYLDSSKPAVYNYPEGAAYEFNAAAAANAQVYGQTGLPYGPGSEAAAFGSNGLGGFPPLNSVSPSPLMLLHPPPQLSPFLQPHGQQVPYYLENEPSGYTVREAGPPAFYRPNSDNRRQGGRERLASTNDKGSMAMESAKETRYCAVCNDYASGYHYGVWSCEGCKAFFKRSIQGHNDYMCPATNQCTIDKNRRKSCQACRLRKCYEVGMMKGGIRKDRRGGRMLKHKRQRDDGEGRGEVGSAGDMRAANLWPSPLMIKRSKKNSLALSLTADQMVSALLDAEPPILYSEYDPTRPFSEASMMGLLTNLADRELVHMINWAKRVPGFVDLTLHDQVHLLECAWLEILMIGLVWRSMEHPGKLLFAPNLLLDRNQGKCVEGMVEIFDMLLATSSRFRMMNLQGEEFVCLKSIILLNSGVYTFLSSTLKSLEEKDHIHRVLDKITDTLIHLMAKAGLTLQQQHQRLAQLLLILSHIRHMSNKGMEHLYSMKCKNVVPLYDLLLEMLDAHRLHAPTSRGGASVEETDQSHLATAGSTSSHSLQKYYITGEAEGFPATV
# Method in brief: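 A 17beta-estradiol challenge was applied right after compound transfer to ER-alpha-UAS-bla HEK293 cells previously kept in charcoal-stripped serum. Plates stood 18 hr at 37C and 5% CO2; fluorescence was read following 2 hr FRET substrate loading at room temperature.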
# [8] = molecular target: Estrogen receptor (Homo sapiens) (UniProt P03372); assay: qHTS assay to identify small molecule agonists of the estrogen receptor alpha (ER-alpha) signaling pathway (AID 743075; calls by dose curve;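 further: HEK293 GripTite cells with ER-alpha and UAS-driven beta-lactamase reporter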)
# [9] = molecular target: Estrogen receptor (Homo sapiens) (UniProt P03372); assay: qHTS assay to identify small molecule agonists of the estrogen receptor alpha (ER-alpha) signaling pathway using the BG1 cell line (AID 743079); further: nearly all actives have a fitted effect of over 20% in size; further: potency means the concentration at half of the fitted maximal effect
# [10] = qHTS assay to identify small molecule antagonists of the estrogen receptor alpha (ER-alpha) signaling pathway using the BG1 cell line (AID 743080; calls by dose curve;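 further: BG1 cells stimulated with 17beta-estradiol alongside compound; series mostly up to about 70 µM; nearly all actives have a fitted effect of over 25% in size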)
# Method in brief: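 After 5 days in phenol-red-free 10% charcoal-stripped FBS medium, BG1-Luc-4E2 cells were seeded, left 24 h at 37 C, co-treated with compounds and 17beta-estradiol for 21.5 h, then assayed for viability and luciferase.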
Structure (SMILES),Potency [1],Potency [2],Potency [3],outcome [4],Potency [5],Potency [6],Potency [7],Potency [8],Potency [9],Potency [10]
CCCCOC(=O)COc1ccc(Cl)cc1Cl,inactive,inactive,inactive,inactive,inactive,inactive,,,,
Fc1ccc(Br)cc1,inactive,inactive,inactive,inactive,inactive,inactive,inactive,inactive,inactive,inactive
c1ccc(OCCOc2ccccc2)cc1,inactive,inactive,inactive,inactive,inactive,inactive,inactive,inactive,61.1 µM (active) and 54.5 µM (active),
ON=C1CCCCC1,inactive,inactive,inactive,inactive,inactive,inactive,,,,
O=C(O)CC(C(=O)O)C(CC(=O)O)C(=O)O (centres undefined),inactive,inactive,inactive,inactive,inactive,inactive,inactive,inactive,inactive,inactive
CN(C)CCC(c1ccc(Cl)cc1)c1ccccn1 (centres undefined),24.4 µM (active) and 30.6 µM (active),48.7 µM (active) and 48.6 µM (active),inactive,inactive,inactive,,,,,
CC1CCC2CC1C2(C)C (centres undefined),inactive,inactive,inactive,inactive,inactive,inactive,,,,
CC(=O)OCC(=O)[C@@]12N=C(C)O[C@@H]1C[C@H]1[C@@H]3CCC4=CC(=O)C=C[C@]4(C)[C@H]3[C@@H](O)C[C@@]12C,inactive,inactive,inactive,inactive,inactive,inactive,,inactive,16.8 µM (active),
CC(=O)Nc1ccccc1,inactive,inactive,inactive,inactive,inactive,inactive,inactive,inactive,inactive,inactive
CCCCC(CC)CO (centres undefined),inactive,inactive,inactive,inactive,inactive,inactive,,,,
CCN(CC)c1ccc(C(=O)c2ccccc2C(=O)O)c(O)c1,inactive,inactive,inactive,inactive,inactive,inactive,inactive,inactive,17.3 µM (active) and 43.3 µM (active),
O=C(CC(C(=O)OC1CCCCC1)S(=O)(=O)O)OC1CCCCC1 (centres undefined),inactive,inactive,inactive,inactive,inactive,inactive,,,,
O=C=NCCCCCCN=C=O,inactive,inactive,inactive,inactive,inactive,inactive,inactive,inactive,inactive,inactive
CN(C)CCC(c1ccccc1)c1ccccn1 (centres undefined),inactive,inactive,inactive,inactive,inactive,,,,,
O=c1[nH]c(=O)n([C@H]2C[C@H](O)[C@@H](CO)O2)cc1Br,inactive,inactive,inactive,inactive,inactive,inactive,inactive,inactive,,
COCCCOc1ccnc(CS(=O)c2nc3ccccc3[nH]2)c1C (centres undefined),inactive,48.4 µM (active),inactive,inactive,inactive,inactive,,,,
O=C(O)c1ccccc1C(c1ccc(O)cc1)c1ccc(O)cc1,inactive,inactive,inactive,,inactive,inactive,inactive,inactive,inactive,inactive
CCCCC(CC)COC(=O)CS (centres undefined),inactive,inactive,inactive,inactive,inactive,,,,,
O=[N+]([O-])c1ccc(/C=C/c2ccc([N+](=O)[O-])cc2S(=O)(=O)O)c(S(=O)(=O)O)c1,inactive,inactive,inactive,inactive,inactive,inactive,inactive,inactive,inactive,inactive
CC[C@H](C)C(=O)O[C@H]1C[C@@H](C)C=C2C=C[C@H](C)[C@H](CC[C@@H]3C[C@@H](O)CC(=O)O3)[C@H]21,62 µM (active) and 60.8 µM (active),62 µM (active) and 54.2 µM (active),inactive,inactive,inactive,11.9 µM (active) and 34.9 µM (active) and 27.2 µM (active),inactive,inactive,inactive,
C[Si](O[Si](C)(C)C)O[Si](C)(C)C,inactive,inactive,inactive,inactive,inactive,inactive,,,,
O=c1[nH]nnc2ccccc12,inactive,inactive,inactive,inactive,inactive,inactive,,,,
CC1CCC(C(C)C)C(O)C1 (centres undefined),inactive,inactive,inactive,inactive,inactive,inactive,,,,

Structure (SMILES),Potency [1],Potency [2],Potency [3],outcome [4],Potency [5],Potency [6],Potency [7],Potency [8],Potency [9],Potency [10]
CCc1cccc(C)c1N,inactive,inactive,inactive,inactive,inactive,inactive,inactive,inactive,inactive,inactive
C/C=C1/CC2C=CC1C2 (centres undefined),inactive,inactive,inactive,inactive,inactive,inactive,inactive,inactive,inactive,inactive
CC(O)COCC(C)O (centres undefined),inactive,inactive,inactive,,inactive,inactive,inactive,inactive,inactive,inactive
C=C(C)C(=O)O[C@H]1C[C@@H]2CC[C@@]1(C)C2(C)C,inactive,inactive,inactive,inactive,inactive,inactive,inactive,inactive,inactive,inactive
N[C@@H](Cc1cc(I)c(Oc2cc(I)c(O)c(I)c2)c(I)c1)C(=O)O,inactive,inactive,8.4 nM (active) and 10.9 nM (active),inactive,inactive,inactive,,,,
O=c1[nH]c(=O)n([C@H]2CCCO2)cc1F,inactive,inactive,inactive,inactive,inactive,inactive,,,,
CCCCCCCCCCCCOCCO,inactive,inactive,inactive,inactive,inactive,inactive,,,,
C=C(C)C(=O)OCCOCCOCCOC(=O)C(=C)C,inactive,inactive,inactive,inactive,inactive,inactive,,,,
CC(C)(C)[C@@H](O)[C@@H](Cc1ccc(Cl)cc1)n1cncn1,inactive,inactive,inactive,inactive,inactive,inactive,,,,
CCCCCCCCCCCCc1ccccc1,inactive,,,inactive,inactive,inactive,,,,
Cc1occc(=O)c1O,inactive,inactive,inactive and 50.9 µM (active),inactive,inactive,inactive,,,,
c1ccc2c(c1)ccc1ccccc12,inactive,,inactive,inactive,inactive,inactive,inactive,inactive,inactive,inactive
CCCCCC(N)=O,inactive,inactive,inactive,inactive,inactive,inactive,,,,
CC(=O)CC(=O)Nc1ccccc1,inactive,inactive,inactive,inactive,inactive,inactive,,,,
Nc1ccccc1[N+](=O)[O-],inactive,inactive,inactive,inactive,inactive,inactive,,,,
CCC(O)OCCCOC (centres undefined),inactive,inactive,inactive,inactive,inactive,inactive,,,,
O=C(O)c1ccc(C(=O)O)cc1,inactive,inactive,inactive,inactive,inactive,inactive,,,,
C#C[C@]1(O)CC[C@H]2[C@@H]3CCC4=CC(=O)CC[C@@H]4[C@H]3CC[C@@]21C,,,,inactive,inactive,inactive,,,,inactive
CCCCC(CC)COC(=O)C(C#N)=C(c1ccccc1)c1ccccc1 (centres undefined),inactive,,inactive,,inactive,inactive,,,,
CCCCCC1=CCCC1=O,,inactive,inactive,inactive,inactive,inactive,inactive,inactive,inactive,inactive
O=C(O)c1cc(C(=O)O)cc(S(=O)(=O)O)c1,inactive,inactive,inactive,inactive,inactive,inactive,,,,
Cc1ccc(S(N)(=O)=O)cc1,inactive,inactive,inactive,inactive,inactive,inactive,,,,
CSCCC=O,inactive,,,inactive,inactive,inactive,,,,

Structure (SMILES),Potency [1],Potency [2],Potency [3],outcome [4],Potency [5],Potency [6],Potency [7],Potency [8],Potency [9],Potency [10]
CCCCCC/C(C=O)=C\c1ccccc1,inactive,inactive,inactive,inactive,inactive,inactive,,,,
CCCCCCCCC/C=C/CC1CC(=O)OC1=O (centres undefined),inactive,,inactive,inactive,inactive,,,,,
OCc1cccnc1,inactive,,inactive,inactive,inactive,inactive,inactive,inactive,inactive,inactive
OCCOCCN1CCN(C2=Nc3ccccc3Sc3ccccc32)CC1,,,inactive,inactive,inactive,,,,,
COc1ccc(Cl)cc1C(=O)NCCc1ccc(S(=O)(=O)NC(=O)NC2CCCCC2)cc1,inactive,inactive,inactive,inactive,inactive,inactive,,,,
NNc1nncc2ccccc12,,,,inactive,inactive,inactive,,,,
CCCC(C)=O,inactive,inactive,inactive,inactive,inactive,inactive,,,,
CCCSc1ccc2nc(NC(=O)OC)[nH]c2c1,452 nM (active),,,inactive,inactive,inactive,,,,
O=P(OC(CCl)CCl)(OC(CCl)CCl)OC(CCl)CCl,,61.1 µM (active),inactive,inactive,inactive,,54.9 µM [inhibitor] (active),inactive,inactive,inactive
CC1=C(C)S(=O)(=O)CCS1(=O)=O,inactive,,inactive,inactive,inactive,inactive,inactive,inactive,inactive,inactive
O=C1CCC(N2C(=O)c3ccccc3C2=O)C(=O)N1 (centres undefined),inactive,inactive,inactive,inactive,inactive,inactive,,,,
C[C@H]1C[C@@H]2[C@H]([C@@H](O)C[C@@]3(C)[C@H]2CC[C@]3(O)C(=O)CO)[C@@]2(C)C=CC(=O)C=C12,inactive,inactive,inactive,inactive,inactive,inactive,,,,
CCCCCCCCCCCCCCCO,inactive,inactive,inactive,,inactive,inactive,,,,
CN(C)CCOCCN(C)C,inactive,inactive,inactive,inactive,inactive,inactive,,,,
C[C@H]1C[C@H]2[C@@H]3CCC4=CC(=O)C=C[C@]4(C)[C@@]3(F)[C@@H](O)C[C@]2(C)[C@@]1(O)C(=O)CO,inactive,inactive,inactive,inactive,inactive,inactive,,,,
C=CCNC(N)=S,inactive,inactive,inactive,inactive,inactive,inactive,,,,
CCc1ccc(CCOc2ccc(CC3SC(=O)NC3=O)cc2)nc1 (centres undefined),inactive,,inactive,inactive,inactive,inactive,inactive,inactive,,inactive
OCCOCCOCCO,inactive,,,inactive,inactive,inactive,inactive,inactive,inactive,inactive
Cc1cccnc1,inactive,inactive,inactive,,inactive,inactive,,,,
CC1=CC(=O)NS(=O)(=O)O1,inactive,inactive,inactive,inactive,inactive,inactive,,,,
O=C(O)c1cc(=O)c2c(OCC(O)COc3cccc4oc(C(=O)O)cc(=O)c34)cccc2o1,,,,inactive,inactive,inactive,inactive,inactive,inactive,inactive
